Screening results as filed in PubChem.
DENV2 CPE – protects cells from dengue virus 2 cytopathic effect; DENV2-infected cells, cytopathic effect rescue, plate reader; 1.7% of 350,000 active; CPE inhibition, % at 9.99 µM; in the data active = CPE inhibition above about 20%, passing the limit was not always enough; inconclusive = no clear call, values can overlap the other calls; tested in BHK-21 cells;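 also: 0% = median of neutral control wells and 100% = median of positive control wells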
PDI turbidity – inhibitors of human protein disulfide isomerase; P07237; PDI insulin aggregation turbidity, A650, 90 min; inhibition, % at 10 µM; 0.052% of 350,000 active;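 active = mean inhibition across replicates of 30% or more, whatever share of single replicates reach that level; inconclusive = mean inhibition below 30% while every single replicate reaches 30%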
Target sequence (P07237 whole entry, looked up): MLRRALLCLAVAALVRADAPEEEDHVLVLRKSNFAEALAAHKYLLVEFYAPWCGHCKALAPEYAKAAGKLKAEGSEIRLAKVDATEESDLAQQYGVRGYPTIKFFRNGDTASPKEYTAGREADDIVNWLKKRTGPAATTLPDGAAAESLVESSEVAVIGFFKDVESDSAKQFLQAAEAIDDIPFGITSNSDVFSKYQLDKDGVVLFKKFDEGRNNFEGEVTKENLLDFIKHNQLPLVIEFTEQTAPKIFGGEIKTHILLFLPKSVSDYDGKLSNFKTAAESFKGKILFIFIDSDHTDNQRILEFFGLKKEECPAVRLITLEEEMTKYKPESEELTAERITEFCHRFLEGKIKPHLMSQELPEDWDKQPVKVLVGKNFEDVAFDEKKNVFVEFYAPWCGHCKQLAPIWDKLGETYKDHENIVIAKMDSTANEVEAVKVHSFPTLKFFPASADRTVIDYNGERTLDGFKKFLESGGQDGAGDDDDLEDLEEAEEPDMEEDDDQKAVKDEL
Rtt109 HAT inh – C. albicans Rtt109 histone acetyltransferase inhibition; purified Rtt109/Vps75, ThioGlo CoA-SH fluorescence, 4 h; inhibition, % at 34.9 µM; 0.16% of 330,000 active; AID 540336;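 active = inhibition of at least 50% in every replicate; inconclusive = best replicate reaches 50% inhibition but some replicates fall short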
SIRT5 inh – sirtuin-5 (human) deacylase inhibition; AID 652115; 1.1% of 330,000 active; Purified SirT5, succinyl-peptide AMC, trypsin-coupled fluorescence; inhibition, % at 15 µM; Q9NXA8; in the data active = inhibition above about 15%; inconclusive = no clear call, values can overlap the other calls
ERp5 block – ERp5 (human) disulfide isomerase inhibition | inhibition, % at 9.99 µM | 0.05% of 350,000 active | AID 651711 | ERp5 insulin aggregation, absorbance 650 nm, 90 min;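 active = mean replicate inhibition above about 25%, with every replicate also reaching it, limit read from the data, passing the limit was not always enough; inconclusive = only one of those two criteria met; inactive = neither criterion met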
Starred values were filed as active, the others as inactive; ? = inconclusive; nt = no result given. Shown are actives, neighbours in structure and some others; about 2.3% of the full set was active somewhere.

SMILES	DENV2 CPE	PDI turbidity	Rtt109 HAT inh	SIRT5 inh	ERp5 block
Cc1cccc(OCC(=O)Nc2ccc(N3CCN(C(=O)c4ccccc4)CC3)cc2)c1C	43*	-7	-4	-3	6
O=C(C[C@@H]1C[C@H]2c3cc(NC(=O)Nc4ccccc4F)ccc3O[C@H]2[C@H](CO)O1)NCC1CC1	27*	nt	nt	22*	-2
O=C(c1cccc(F)c1)N1C[C@H]2[C@@H](c3ccccc31)[C@@H](CO)N2C(=O)C1CC1	-11	nt	nt	-3	1
O=C(N[C@H]1CC[C@@H](CCNS(=O)(=O)c2ccc(F)cc2)O[C@H]1CO)C1CCOCC1	38*	nt	nt	-1	-4
O=C(C[C@@H]1CC[C@@H]2[C@H](COC[C@@H](O)CN2C(=O)Nc2cccc(Cl)c2)O1)N1CCCCC1	0	nt	nt	1	-3
CCCN(Cc1nnc(-c2cccs2)o1)C(=O)c1cc(S(=O)(=O)N2CCOCC2)ccc1C	2	3	1	-6	-2
Cc1cc2nc(NCCCO)n(CC(=O)c3cc(C(C)(C)C)c(O)c(C(C)(C)C)c3)c2cc1C	32*	-9	2	nt	-4
Cc1cc(C)c(OCCCCN(C)C)c(Br)c1	8	-1	-3	15*	-5
CCCn1c(CN2CCN(C(=O)OCC)CC2)nc2cc(NC(=O)C(C)C)ccc21	2	4	2	3	2
Cc1cccc(-c2ccc([C@H]3[C@H](CO)N4CCCCN(S(=O)(=O)c5cccc(C)c5)C[C@@H]34)cc2)c1	-4	nt	nt	19*	-3
O=C(Nc1ccncc1)c1ccc2c(c1)S(=O)(=O)c1ccccc1C2=O	53*	-1	-7	nt	-1
Cc1ccccc1S(=O)(=O)N1CC[C@H]2[C@H](CO)Nc3ccc(-c4cccc(C#N)c4)cc3[C@H]21	-23	nt	nt	nt	nt
CCN(C[C@@H]1N[C@H](CO)[C@H]1c1ccccc1)C(=O)c1ccncc1	26*	nt	nt	1	-8
Cc1csc(NC(=O)COCC(=O)O)c1-c1nc2ccccc2s1	1	-1	18	4	1
COCCNC(=O)/C(C#N)=C/c1cc(C)n(-c2ccc(C)cc2)c1C	-6	0	17	5	?
C[C@@H]1CN([C@@H](C)CO)C(=O)CCCn2nncc2CO[C@H]1CN(C)S(=O)(=O)c1ccc(Oc2ccccc2)cc1	-2	1	nt	-13	-3
C[C@@H]1CN([C@@H](C)CO)C(=O)Cc2cc(NS(=O)(=O)c3ccc(F)cc3)ccc2O[C@@H]1CN(C)Cc1ccc(C(=O)O)cc1	30*	nt	nt	3	-3
O=C(C[C@@H]1CC[C@@H](NC(=O)Cc2ccccn2)[C@@H](CO)O1)NCCCN1CCOCC1	-1	nt	nt	15*	6
CCCn1cc(S(=O)(=O)CC(=O)NC2CCCCC2)c2ccccc21	nt	-1	51*	nt	nt
CC(=O)NCCC(=O)Nc1cc(S(=O)(=O)N2CCCCC2)ccc1N1CCCCC1	-1	-5	-1	1	5
O=C1C(Cl)=C(N2CCCCCC2)C(=O)N1c1ccccc1Cl	-3	0	-3	0	-1
COCC(=O)N1CC[C@H]2[C@H](CO)Nc3ccc(C#Cc4ccc(OC)cc4)cc3[C@H]21	29*	nt	nt	15*	2
Cc1nnc(SCC(=O)N(CC(C)C)c2c(N)n(Cc3ccccc3)c(=O)[nH]c2=O)n1N	79*	-7	1	3	0
COc1ccc2c3c(n(C)c2c1)[C@@H](CO)N(C(=O)Cc1ccccc1)CC31CN(C)C1	0	nt	nt	-1	0
Cc1cccc(C(=O)O)c1O	67*	nt	nt	nt	0
SMILES	DENV2 CPE	PDI turbidity	Rtt109 HAT inh	SIRT5 inh	ERp5 block
C[C@H]1CCCCO[C@H](CN(C)C(=O)CCCN(C)C)[C@@H](C)CN([C@@H](C)CO)C(=O)c2cc(NC(=O)c3ccccc3)ccc2O1	53*	nt	nt	0	0
O=C(C[C@H]1C[C@@H]2c3cc(NC(=O)NC4CCCC4)ccc3O[C@@H]2[C@@H](CO)O1)NCc1ccncc1	2	nt	nt	2	-5
Cc1ccc(S(=O)(=O)N(C)C[C@H]2OCCCC[C@@H](C)Oc3ccc(NC(=O)NC4CCCCC4)cc3C(=O)N([C@@H](C)CO)C[C@@H]2C)cc1	-9	nt	nt	3	0
C[C@@H]1CN([C@@H](C)CO)C(=O)Cc2cc(N(C)C)ccc2O[C@H]1CN(C)CC1CC1	-6	nt	nt	-2	-2
C[C@H](CO)N1C[C@H](C)[C@@H](CN(C)S(=O)(=O)c2ccc(Cl)cc2)Oc2ccc(NC(=O)Nc3ccc(F)cc3)cc2CC1=O	0	nt	nt	10	-7
O=C(c1ccccc1F)N1C[C@@H]2[C@H](c3ccccc31)[C@@H](CO)N2C(=O)c1ccc(F)cc1	2	nt	nt	1	1
C[C@]1(C(=O)NCc2cc(F)cc(C(F)(F)F)c2)C=C[C@@H](Cc2ccccc2)N1C(=O)c1ccccc1	?	7	0	34*	-1
N#C[C@@H]1[C@H](c2ccc(C3=CCCCC3)cc2)[C@H](CO)N1C(=O)C1CCOCC1	30*	nt	nt	-1	4
C[C@@H]1CCCCO[C@@H](CN(C)S(=O)(=O)c2ccc(Cl)cc2)[C@H](C)CN([C@H](C)CO)C(=O)c2cc(NC(=O)Nc3ccc(F)cc3)ccc2O1	14	nt	nt	3	2
C[C@@H]1CCCCO[C@@H](CN(C)C(=O)Nc2ccc(C(F)(F)F)cc2)[C@@H](C)CN([C@H](C)CO)C(=O)c2cc(NS(=O)(=O)c3ccc(F)cc3)ccc2O1	7	nt	nt	10	6
O=C(COC(=O)CC1CC2CCC1C2)Nc1ccc(F)cc1 (stereo not given)	0	15	1	112*	5
CCCSc1ccc([C@@H]2[C@@H]3C(=O)N(CC)C(=O)[C@@H]3[C@]3(C(=O)OC)CCCCN23)cc1	-5	-1	-7	nt	3
C[C@H]1CN([C@@H](C)CO)C(=O)Cc2cc(NC(=O)NC3CCCCC3)ccc2O[C@@H]1CN(C)S(C)(=O)=O	3	nt	nt	3	2
COc1ccc(CCNCc2ccc(OCc3ccc(Cl)nc3)c(OC)c2)cc1OC	nt	-2	8	nt	nt
O=C(O)CCC(=O)Nc1cccc(C(=O)Nc2cccc(Cl)c2)c1	nt	12	11	nt	nt
O=c1ccc(-c2ccccc2)n[nH]1	nt	0	-1	21*	0
COc1ccc(S(=O)(=O)N2CCN(c3ccccn3)CC2)cc1OC	nt	-3	53*	nt	nt
O=C(NC1CCCCC1)[C@@H]1[C@@H](CO)[C@@H]2Cn3c(cccc3=O)[C@H]1N2CC1CCCCC1	?	nt	nt	19*	-3
Cc1ccc(S(=O)(=O)N(C)C[C@@H]2OCCCC[C@H](C)Oc3ccc(NS(=O)(=O)c4ccc(F)cc4)cc3C(=O)N([C@H](C)CO)C[C@@H]2C)cc1	8	nt	nt	26*	4
Cc1noc(C)c1NC(=O)Nc1ccc2c(c1)C(=O)N(C)[C@@H]1CC[C@H](CC(=O)N(C)C)O[C@H]1CO2	?	nt	nt	2	4
Cc1cccc(NC(=O)c2nc[nH]c2C(=O)NCCN(CCNC(=O)c2[nH]cnc2C(=O)Nc2cccc(C)c2)CCNC(=O)c2[nH]cnc2C(=O)Nc2cccc(C)c2)c1	0	-3	-5	-2	-2
C[C@H]1CN([C@@H](C)CO)C(=O)c2cc(NC(=O)Cc3cn(C)c4ccccc34)ccc2O[C@@H]1CN(C)S(=O)(=O)c1cccs1	6	nt	nt	5	1
